Reference: PubChem BioAssay (Tox21)
Inconclusive results are not listed. A call without a number means that no potency is given here. Active and inactive are the calls of the source. Calls come from the whole dose curve; as a rule, active = well fitted cell-killing curve with a large enough effect in the repeat runs; inconclusive = weak or mixed curves, or effect the other way; inactive = no such curve, though single readings can be large or run the other way.

Assay: qHTS assay to identify small molecule agonists of the vitamin D receptor (VDR) signaling pathway - cell viability counter screen (AID 743224); note: nearly all actives have a fitted effect of over 50% in size
Conditions: VDR-bla HEK293T viability, CellTiter-Glo luminescence, 16 h; series mostly up to 62.6 µM
Excerpt: U.S. Tox21 Program National Center for Advancing Translational Sciences [NCATS] NIH Chemical Genomics Center [NCGC] U.S. Environmental Protection Agency [EPA] National Institutes of Environmental Health Sciences [NIEHS] National Toxicology Program [NTP] U.S. Food and Drug Administration [FDA] Tox21 Assay Overview: The vitamin D receptor (VDR), a member of nuclear hormone receptor superfamily, plays a critical role in calcium homeostasis and bone metabolism. It is also involved in cell differentiation and growth, and thrombogenicity. […] The cytotoxicity of the Tox21 compound library against the VDR-bla cell line was tested in parallel by measuring the cell viability using CellTiter-Glo assay (Promega, Madison, WI) in the same wells.
Tox21 Assay Protocol Summary: VDR-bla cells were dispensed at 2,000 cells/6 uL/well into black wall/clear-bottom 1536-well plates using a Multidrop Combi (Thermo Fisher Scientific, Waltham, MA) dispenser. After the assay plates were incubated at a 37C and 5% CO2 for 4 h, 23 nL of compounds dissolved in DMSO, positive controls or DMSO only was transferred to the assay plate by a Pintool station (Kalypsys, San Diego, CA). The plates were incubated at 37C and 5% CO2 for 16 h. After 1 uL of LiveBLAzerTM B/G FRET substrate was added using a Bioraptr Flying Reagent Dispenser (FRD) workstation (Beckman Coulter, Indianapolis, IN, USA), the plates were incubated at room temperature for 2 h, and fluorescence intensity was measured by an Envision plate reader (PerkinElmer, Shelton, CT). For cell viability readout that measures cytotoxicity, 3 ul/well of CellTiter-Glo reagent was added into the assay plates using a FRD. After 30 min incubation at room temperature, the luminescence intensity in the plates was measured using a ViewLux (PerkinElmer) plate reader.

Row | Structure (SMILES) | Potency
1 | ClC(Cl)C(Cl)Cl | inactive
2 | C[C@]12CC[C@H]3[C@@H](CC=C4C[C@@H](O)CC[C@@]43C)[C@@H]1CC[C@@H]2O | inactive
3 | O=C(O)c1ccc2[nH]cc(CCCCN3CC=C(c4ccccc4)CC3)c2c1 | inactive
4 | BrCCCCCCBr | inactive
5 | CN1C[C@@H](NS(=O)(=O)N(C)C)C[C@@H]2c3cccc4c3c(cn4C)C[C@H]21 | inactive
6 | NC1=NC(=O)C(c2ccccc2)O1 (stereo not given) | inactive
7 | CC(C)(C)OC(=O)c1ncn2c1[C@@H]1CCCN1C(=O)c1c(Br)cccc1-2 | inactive
8 | CC1=NNC(=O)N(/N=C/c2cccnc2)C1 | inactive
9 | CCCCP(CCCC)CCCC | inactive
10 | COC(=O)COc1ccc(Cl)cc1Cl | inactive
11 | O=C1c2ccccc2C(=O)c2ccccc21 | inactive
12 | OC(Cn1cncn1)(c1ccc(F)cc1)c1ccccc1F (stereo not given) | inactive
13 | Cc1coc2c1CCC(C)C2 (stereo not given) | inactive
14 | CCCCCCBr | inactive
15 | Clc1cccc(N2CCNCC2)c1 | inactive
16 | COC(=O)C(c1ccccc1)C1CCCCN1 (stereo not given) | inactive
17 | O=NN1CCCCC1 | inactive
18 | CC(Oc1ccc(Oc2ncc(C(F)(F)F)cc2Cl)cc1)C(=O)O (stereo not given) | inactive
19 | CCN(CC)c1nc(C)cc(OP(=S)(OC)OC)n1 | inactive
20 | C[C@H]1CCC[C@H](O)CCCCCc2cc(O)cc(O)c2C(=O)O1 | inactive

Row | Structure (SMILES) | Potency
21 | ClCC(Cl)Cl | inactive
22 | CCOP(=O)(OCC)OP(=O)(OCC)OCC | inactive
23 | COC(=O)c1ccccc1S(=O)(=O)NC(=O)Nc1nc(C)cc(C)n1 | inactive
24 | C=C(C)[C@@H]1CC=C(C=O)CC1 | inactive
25 | COc1cc(C[C@@H](C)N)c(OC)cc1C | inactive
26 | Nc1cc2c3c(c1)C(c1ccccc1)=N[C@@H](NC(=O)c1cccnc1)C(=O)N3CC2 | inactive
27 | N#CCCC#N | inactive
28 | CCOP(=S)(OCC)Oc1ncn(-c2ccccc2)n1 | inactive
29 | O=C(NCO)NCO | inactive
30 | O=C1CN2CCOC2(c2ccccc2Cl)c2cc(Cl)ccc2N1 (stereo not given) | inactive
31 | CCOC(=O)NC(=S)Nc1ccccc1NC(=S)NC(=O)OCC | inactive
32 | ClC(Cl)(Cl)C(Cl)(Cl)Cl | inactive
33 | COc1cc(OC)nc(NC(=O)NS(=O)(=O)c2ncccc2C(=O)N(C)C)n1 | inactive
34 | N#CC(O)c1ccccc1 (stereo not given) | inactive
35 | OCCSCSCCO | inactive
36 | CCN(CC)CCOC(=O)C(C)(c1ccccc1)c1ccccc1 | inactive
37 | CCOC(=O)N(C)C(=O)CSP(=S)(OCC)OCC | inactive
38 | CC(CCc1ccccc1)NC(C)C(O)c1ccc(O)cc1 (stereo not given) | inactive
39 | CC(=O)[C@H]1CC[C@H]2[C@@H]3CC[C@H]4C[C@H](O)CC[C@]4(C)[C@H]3C(=O)C[C@]12C | inactive
40 | CC(=O)C(Cl)Cl | inactive
